Results filed as inconclusive are left out. Calls of active or inactive are those of the source. The call rests on the fitted dose curve.

The text below walks through data of PubChem BioAssay (NCATS).

Peroxisome proliferator-activated receptor delta (Homo sapiens), sequence (Q03181 whole entry, looked up): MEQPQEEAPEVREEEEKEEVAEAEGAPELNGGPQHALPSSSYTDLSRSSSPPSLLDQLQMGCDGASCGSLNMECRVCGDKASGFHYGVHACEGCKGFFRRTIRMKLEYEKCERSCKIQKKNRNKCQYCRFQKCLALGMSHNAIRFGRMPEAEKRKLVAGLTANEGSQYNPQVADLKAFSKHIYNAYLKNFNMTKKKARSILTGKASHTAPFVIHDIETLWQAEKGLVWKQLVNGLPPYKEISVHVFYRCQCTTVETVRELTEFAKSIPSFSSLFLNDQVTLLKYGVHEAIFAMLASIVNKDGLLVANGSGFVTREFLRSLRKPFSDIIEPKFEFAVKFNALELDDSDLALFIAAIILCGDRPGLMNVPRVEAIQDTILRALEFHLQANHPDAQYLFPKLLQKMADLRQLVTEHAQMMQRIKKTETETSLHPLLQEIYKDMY

The target of the test is Peroxisome proliferator-activated receptor delta (Homo sapiens) (UniProt Q03181). The test is described as follows: qHTS assay for small molecule agonists of peroxisome proliferator-activated receptor delta signaling (AID 588534). The settings on record: HEK293T PPARdelta-UAS-bla, beta-lactamase ratio, 18 h; series mostly up to 76.7 µM. The procedure, abridged:
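Cell-based beta-lactamase reporter assay run in agonist mode: cells seeded and incubated 5 hrs at 37 C, compounds added and incubated 18 hrs at 37 C. CCF4 dye fluorescence read after 2 hrs at RT; EC50 and efficacy from Hill fits.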
`Nc1cc([N+](=O)[O-])ccc1C(=O)O`: the outcome was inactive.

As to `CCCCCCCCOC(=O)c1cc(O)c(O)c(O)c1`, the outcome was inactive.

In the case of `CC1=CC(=O)NS(=O)(=O)O1`, the outcome was inactive.

Regarding `O=C(O)/C=C/c1ccc(/C=C/C(=O)O)cc1`, the outcome was inactive.

On to `OCl`, for which the outcome was inactive.

In the case of `Cc1cccc(C)c1[N+](=O)[O-]`, the outcome was inactive.

On to `CC(=O)C1(C)CC2=C(CCCC2(C)C)CC1C` (stereo not given), for which the outcome was inactive.

Turning to `CC(C)C(=O)OC(=O)C(C)C`, the result was inactive.

Turning to `CS(=O)(=O)c1ccc(Cl)cc1`, the outcome was inactive.

As to `C[Si]1(C)O[Si](C)(C)O[Si](C)(C)O[Si](C)(C)O[Si](C)(C)O1`, the outcome was inactive.

For the molecule `S=C(NC1CCCCC1)NC1CCCCC1`, the outcome was inactive.

Turning to `CCCCCCC(O)CCCCCCCCCCC(=O)OC` (stereo not given), the result was inactive.

With `CC(C)(O)CCC(C)(C)O`, the result was inactive.

Consider `CSC(=O)c1cccc2nnsc12`, for which the result was inactive.

In the case of `C/C=C/C=C/C=O`, the result was inactive.

Consider `c1ccc(OCCOc2ccccc2)cc1`, for which the outcome was inactive.

In the case of `Cc1ccc(Cl)cc1N`, the result was inactive.

In the case of `O=C(Cl)c1c(Cl)cccc1Cl`, the outcome was inactive.

In the case of `CC(C)=CCC/C(C)=C/C=O`, the result was inactive.

Take `CCCCCCCCC/C=C/CC1CC(=O)OC1=O` (stereo not given): the outcome was inactive.

Consider `COc1ccc(N)c(OC)c1`, for which the outcome was inactive.

As to `Cc1ccc2c(c1)C(=O)OC2=O`, the outcome was inactive.

Turning to `CCCCOC(=O)c1ccccc1`, the result was inactive.

Take `O=Cc1c(Cl)cccc1Cl`: the outcome was inactive.

For the molecule `C=Cc1cccc(C)c1`, the result was inactive.

For the molecule `Cc1ccc(C#N)cc1`, the result was inactive.

Turning to `C=CC(C)(O)CC/C=C(\C)CCC=C(C)C` (stereo not given), the result was inactive.

Consider `CCCCCCCC/C=C\CCCCCCCC(=O)OC`, for which the outcome was inactive.

Consider `NC(=O)CCCCC(N)=O`, for which the result was inactive.

`O=C(O)c1ccc(Cl)c(Cl)c1`: the outcome was inactive.
